# Source: PubChem BioAssay
# BioA inh: M. tuberculosis BioA enzyme inhibitors, primary screen, biochemical, plate reader, single point, HTS | 0.096% of 360,000 active | 7,8-diaminopelargonic acid synthase BioA (Mycobacterium tuberculosis) | purified M. tuberculosis BioA enzyme | inhibition, % at 9.99 µM; in the data active means inhibition above about 40%; inconclusive means no clear call, values can overlap the other calls
# TcdB GH inh: TcdB glycohydrolase inhibitors, primary screen, biochemical, single point, plate reader. Toxin B (Clostridioides difficile), P18177. TcdB glycohydrolase enzymatic assay. inhibition, % at 9.99 µM. 0.24% of 350,000 active. AID 652162, 2013; in the data active means inhibition above about 10%
# Y pestis TopoI: Yersinia pestis topoisomerase I inhibitors, primary screen, biochemical, cleavage product accumulation, plate reader, single point; 0.064% of 360,000 active; Y. pestis Topo-I cleavage product accumulation; activity, % at 10 µM; DNA topoisomerase I (Yersinia pestis CO92); in the data active means activity above about 50%, passing the limit was not always enough; inconclusive means no clear call, values can overlap the other calls
# FadD28 binding: inhibitors of FadD28 bisubstrate probe binding, primary screen, biochemical, fluorescence polarization, single point; Mycobacterium tuberculosis FadD28 fatty-acid-AMP ligase; inhibition, % at 12.5 µM; 0.22% of 360,000 active; AID 588549, 2011; in the data active means inhibition above about 8.5%, passing the limit was not always enough; inconclusive means no clear call, values can overlap the other calls
# Active calls of the source: *; ? = inconclusive; · = no result shown. In the library only some 0.45% were active in any assay of this set; here they are far more common.
SMILES,BioA inh,TcdB GH inh,Y pestis TopoI,FadD28 binding
CCc1cccc2c(C(=O)CN3C(=O)C(=O)N(C4CCCC4)C3=O)c[nH]c12,·,2,-19,14*
O=C1C=C(N2CC2)c2ccccc2C1=O,-1,-1,-15,8.9*
COc1cc(/C=N/n2c(-c3cc(C)[nH]n3)n[nH]c2=S)ccc1O,·,19*,5,-3
O=C(CNc1ccc2ccccc2c1)N/N=C/c1ccc(C(=O)O)cc1,1,-6,0,-1
CCOC(=O)c1nnn(-c2nonc2N)c1-c1ccc(F)cc1,-1,12*,-2,-1
COc1ccc(C(O)(C(C)C)C(CN2CCOCC2)c2ccccc2)cc1 (configuration not stated),-1,21*,15,-4
O=C1NC(Cc2ccccc2)c2nc3ccc(F)cc3c(=O)n2-c2cc3ccccc3cc21 (configuration not stated),-2,-1,66*,-1
CN(C)CCCNC(=O)C[C@H]1CC[C@@H]2[C@@H](COc3ccc(NC(=O)c4ccc5c(c4)OCO5)cc3C(=O)N2C)O1,3,11*,·,·
O=C(CSc1ncc(-c2ccccc2)n1-c1ccccc1)NCc1ccco1,-1,1,10,-5
O=C(O)c1[nH]c2ccccc2c1C(c1ccccc1)c1c(C(=O)O)[nH]c2ccccc12,0,2,-1,22*
CCOC(=O)C1CCN(Cc2cccc(Oc3ccccc3)c2)CC1,-1,0,66*,-5
C[C@@H]1CN([C@H](C)CO)C(=O)c2cc(NC(=O)Nc3ccccc3)ccc2O[C@@H](C)CCCCO[C@@H]1CN(C)Cc1ccc(C(=O)O)cc1,1,-4,·,·
COc1ccc(S(=O)(=O)Nc2ccc3c(c2)C(=O)N([C@@H](C)CO)C[C@H](C)[C@@H](CN(C)Cc2ccccc2)OCCCC[C@@H](C)O3)cc1,4,·,·,·
CN(C)CCCNC(=O)C[C@H]1CC[C@@H]2[C@H](COC[C@H](O)CN2CC2CCCCC2)O1,·,-11,·,·
NC(=O)c1ccc[n+](CC(=O)c2ccc(NC(=O)c3ccccc3)cc2)c1,-1,-1,-6,-1
C[C@@H]1CN([C@H](C)CO)C(=O)c2cc(NS(=O)(=O)c3cn(C)cn3)ccc2O[C@H]1CN(C)CC1CCCCC1,20,6,·,·
COc1ccc(Cl)cc1C(=O)Nn1c(C)nc2ccccc2c1=O,-1,·,-11,-2
Nc1ccc(S(=O)(=O)c2cc(O)c3ccccc3c2O)cc1,·,0,-16,9.5*
COc1cccc(CNC(=O)[C@H]2[C@H](CO)[C@H]3Cn4c(ccc(-c5cccnc5)c4=O)[C@H]3N2C)c1,7,0,·,·
CCCNC(=O)N1[C@H](CO)[C@H](c2ccc(C3=CCCCC3)cc2)[C@H]1CNC(C)C,·,0,·,·
Cc1c(Br)c(=O)oc2c(Br)c(O)ccc12,·,1,1,0
CCc1cccc(NC(=O)COC(=O)/C=C/c2cccs2)c1,21,0,17,20*
O=C(Nc1ccc(Cl)c(Cl)c1)N[C@H]1CC[C@@H](CCn2cc(C3CCCC3)nn2)O[C@H]1CO,·,-9,·,·
COc1cccc(/C=N/n2c(C3CCCCC3)n[nH]c2=S)c1O,0,2,1,15*
COc1ccc(CN(C)C[C@@H]2Oc3ccc(NC(=O)Nc4ccc(OC)cc4)cc3CC(=O)N([C@@H](C)CO)C[C@@H]2C)cc1,-1,-3,·,·
SMILES,BioA inh,TcdB GH inh,Y pestis TopoI,FadD28 binding
C[C@H](CO)N1C[C@H](C)[C@@H](CN(C)CC2CCCCC2)Oc2c(NS(C)(=O)=O)cccc2C1=O,-1,0,·,·
Cc1c(C(=O)O)cccc1-c1ccc(/C=N/Nc2ccc(Br)cc2)o1,57*,·,-6,17*
O=C(O)COc1ccc(Br)cc1C(c1c(C(=O)O)[nH]c2ccccc12)c1c(C(=O)O)[nH]c2ccccc12,2,·,-6,28*
C[C@H](CO)N1C[C@H](C)[C@@H](CN(C)S(=O)(=O)c2cn(C)cn2)Oc2ccc(NS(C)(=O)=O)cc2CC1=O,2,·,·,·
Cc1cc(SCC(=O)N/N=C/c2ccco2)nc2ccccc12,·,14*,6,-1
O=C(CNc1cccc2ccccc12)N/N=C/c1ccc(C(=O)O)cc1,2,-1,2,38*
